Drawing on PubChem BioAssay (NCI), this text covers growth for ten compounds.

Some test systems named below: SK-MEL-2 melanoma; EKVX NSCLC; SN12C renal; UO-31 renal; TK-10 renal; A498 renal; CCRF-CEM leukemia; MOLT-4 leukemia; SR leukemia; RPMI-8226 leukemia; OVCAR-8 ovarian; OVCAR-5 ovarian; OVCAR-4 ovarian; SK-OV-3 ovarian; IGROV1 ovarian; OVCAR-3 ovarian; HS 578T breast; NCI/ADR-RES ovarian; ACHN renal; CAKI-1 renal.
Common to all, as to test: NCI-60 one-dose screen, 48 h (100 = growth as untreated, 0 = no growth, -100 = all killed)
Holding throughout (conditions): 10 µM unless noted

Compounds without any hit were thinned out: in the full panel of roughly 83,000, 20% have a hit.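 Single-concentration screen, 48 h exposure, 96-well plates. Endpoint: percent growth. Below 10 = active.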 Values without a mark were called inactive. The source made the active and inactive calls.

Turning to `CCOC(=O)C1C(=O)C=C(c2cnccn2)CC1c1ccc(OC)c(OC)c1` (stereo unspecified), the growth is 86.4% with SK-MEL-2 melanoma; 101% in the experiment on EKVX NSCLC; 100% with SN12C renal; 87.4% in the experiment with UO-31 renal; 87.8% in the experiment on TK-10 renal; 119% with A498 renal. Moreover, the growth with CCRF-CEM leukemia is 82.2%; in the experiment with MOLT-4 leukemia, 73.2%; in the experiment with SR leukemia, 89.6%; in the experiment with RPMI-8226 leukemia, 90%; in the experiment with OVCAR-8 ovarian it was 92.3%; with OVCAR-5 ovarian, 103%. Also, the growth in the experiment on OVCAR-4 ovarian is 109%; with SK-OV-3 ovarian it was 82.2%; in the experiment on IGROV1 ovarian it was 105%; in the experiment on OVCAR-3 ovarian it was 106%; in the experiment with HS 578T breast, 99.8%; in the experiment with NCI/ADR-RES ovarian it was 98.2%.

With `CCCCCOC(=O)c1cccc(NC(=O)CN(CC)CC)c1`, the growth in the experiment on SK-MEL-2 melanoma was 70.7%; in the experiment with EKVX NSCLC, 100%; with SN12C renal, 106%; in the experiment with UO-31 renal it was 89.2%; in the experiment with TK-10 renal, 82.9%; with A498 renal, 113%. For the same compound, the growth was 87.5% with MOLT-4 leukemia; 78.3% with SR leukemia; 96.7% in the experiment with RPMI-8226 leukemia; 103% with OVCAR-8 ovarian; 107% with OVCAR-5 ovarian; 119% with OVCAR-4 ovarian. Further, the growth in the experiment on SK-OV-3 ovarian is 94.9%; in the experiment on IGROV1 ovarian, 107%; with OVCAR-3 ovarian, 113%; in the experiment on HS 578T breast, 111%; with NCI/ADR-RES ovarian it was 105%.

Consider `CSc1nc(N)c(CNC(C)c2ccccc2)c(=O)n1C` (stereo unspecified), for which the growth in the experiment on SK-MEL-2 melanoma was 98.9%; in the experiment on EKVX NSCLC it was 100%; in the experiment with SN12C renal, 101%; in the experiment on TK-10 renal, 120%; in the experiment on ACHN renal, 97.9%; with CAKI-1 renal, 107%. The growth in the experiment with A498 renal is 102%; in the experiment with CCRF-CEM leukemia, 106%; with MOLT-4 leukemia it was 93.1%; in the experiment with SR leukemia, 103%; with RPMI-8226 leukemia it was 109%; with OVCAR-8 ovarian, 97.9%. In addition, the growth in the experiment with OVCAR-5 ovarian was 91.7%; in the experiment with OVCAR-4 ovarian it was 104%; in the experiment on SK-OV-3 ovarian, 97.5%; in the experiment with IGROV1 ovarian, 101%; with OVCAR-3 ovarian, 110%; in the experiment with HS 578T breast, 99.6%. Besides, the growth with NCI/ADR-RES ovarian was 100%.

On to `CN1CCN(c2ccc3nc(/N=C/c4ccc5sc(-c6ccc([N+](=O)[O-])cc6)nc5c4)sc3c2)CC1`, for which the growth is 111% with SK-MEL-2 melanoma; 97.7% in the experiment with EKVX NSCLC; 104% in the experiment on SN12C renal; 101% with TK-10 renal; 108% in the experiment on ACHN renal; 108% in the experiment on CAKI-1 renal. For the same compound, the growth is 101% with CCRF-CEM leukemia; 108% in the experiment on MOLT-4 leukemia; 91.9% in the experiment with SR leukemia; 101% in the experiment on RPMI-8226 leukemia; 99.6% in the experiment with OVCAR-8 ovarian; 107% with OVCAR-5 ovarian. In addition, the growth in the experiment on OVCAR-4 ovarian is 105%; in the experiment with IGROV1 ovarian, 114%; with OVCAR-3 ovarian, 112%; in the experiment with HS 578T breast, 114%; with NCI/ADR-RES ovarian, 104%.

As for `COc1cc(C(=O)/C=C/c2c(-c3ccc(F)cc3)nc3ncccn23)cc(OC)c1OC`, the growth in the experiment on SK-MEL-2 melanoma is 30.1%; in the experiment with EKVX NSCLC, 52.3%; in the experiment with SN12C renal it was 60.8%; in the experiment on TK-10 renal, 78.2%; in the experiment with ACHN renal it was 47%; with CAKI-1 renal it was 16.2%. Besides, the growth in the experiment with A498 renal was 69.9%; in the experiment on CCRF-CEM leukemia it was 18.9%; in the experiment with MOLT-4 leukemia it was 50.7%; with SR leukemia, 9.6% (active); in the experiment on RPMI-8226 leukemia, 11.3%; with OVCAR-8 ovarian, 48.3%. Also, the growth was 46.5% in the experiment with OVCAR-4 ovarian, 63.9% in the experiment with SK-OV-3 ovarian, 47.8% in the experiment on IGROV1 ovarian and 19.1% in the experiment with OVCAR-3 ovarian.

With `Cc1cc(=O)c2cc3nc(-c4cccnc4)oc3c(Br)c2o1`, the growth in the experiment with SK-MEL-2 melanoma is 131%; in the experiment on EKVX NSCLC it was 98.9%; in the experiment with SN12C renal, 110%; in the experiment with TK-10 renal, 153%; in the experiment with ACHN renal, 110%; with A498 renal it was 103%. The growth was 94.1% with CCRF-CEM leukemia; 89.7% with MOLT-4 leukemia; 70.7% in the experiment on SR leukemia; 90% in the experiment with RPMI-8226 leukemia; 99.9% in the experiment with OVCAR-8 ovarian; 90.1% in the experiment on OVCAR-5 ovarian. The growth in the experiment on OVCAR-4 ovarian was 101%; in the experiment on SK-OV-3 ovarian, 195%; with OVCAR-3 ovarian, 123%; in the experiment on HS 578T breast, 116%; in the experiment on NCI/ADR-RES ovarian, 83.9%.

Take `C=C1C(=O)O[C@H]2[C@H]1CC/C(COC(=O)/C=C\C(=O)NCc1ccc(Cn3c(=O)sn(-c4ccc(OC)cc4)c3=O)cc1)=C\CC[C@@]1(C)O[C@@H]21`: the growth with SK-MEL-2 melanoma was -54.2% (active); in the experiment with EKVX NSCLC, -82.9% (active); in the experiment with SN12C renal, -96.4% (active); with TK-10 renal, -75.4% (active); in the experiment with ACHN renal, -98.8% (active); with CAKI-1 renal it was -66.1% (active). Moreover, the growth with A498 renal was 7.18% (active); with CCRF-CEM leukemia, -11.4% (active); with MOLT-4 leukemia, -26.4% (active); in the experiment with OVCAR-8 ovarian, 4.05% (active); with OVCAR-5 ovarian, -86.8% (active); in the experiment on OVCAR-4 ovarian, -77% (active). Besides, the growth was 61.4% in the experiment on SK-OV-3 ovarian; -97.3% (active) in the experiment on IGROV1 ovarian; -88.6% (active) with OVCAR-3 ovarian; -21.3% (active) with HS 578T breast; -16% (active) with NCI/ADR-RES ovarian.

`Cn1ncc2c(Nc3ccc(Br)cc3)nc(Nc3ccc(Br)cc3)nc21`: the growth in the experiment on SK-MEL-2 melanoma was 47.6%; in the experiment with EKVX NSCLC, 41%; with SN12C renal it was 47.1%; in the experiment with TK-10 renal, 73.1%; in the experiment on ACHN renal, 40.1%; with CAKI-1 renal, 37.7%. Further, the growth in the experiment with CCRF-CEM leukemia is 27.8%; in the experiment on MOLT-4 leukemia, 26.7%; in the experiment with RPMI-8226 leukemia, 23.2%; in the experiment on OVCAR-8 ovarian, 59.6%; in the experiment with OVCAR-5 ovarian, 56.9%; in the experiment on OVCAR-4 ovarian, 51.9%. Further, the growth is 78.1% with SK-OV-3 ovarian, 48.9% in the experiment on IGROV1 ovarian, 68.2% with OVCAR-3 ovarian and 21.5% in the experiment with NCI/ADR-RES ovarian.

For `O=C(CC12CC3CC(CC(C3)C1)C2)NCCOCCOCCOCCNC(=O)c1cc2c(o1)C(=O)c1ccccc1C2=O`, the growth with SK-MEL-2 melanoma was -27.6% (active); in the experiment on EKVX NSCLC it was -27.1% (active); in the experiment with SN12C renal it was -90.7% (active); with TK-10 renal, -3.88% (active); in the experiment with ACHN renal, -22.4% (active); with CAKI-1 renal, -27% (active). Moreover, the growth was 13% in the experiment on CCRF-CEM leukemia; 7.19% (active) in the experiment with MOLT-4 leukemia; 7.13% (active) in the experiment on SR leukemia; 12.4% with OVCAR-8 ovarian; -87.9% (active) in the experiment on OVCAR-5 ovarian; -95.9% (active) with OVCAR-4 ovarian. Moreover, the growth is -10.8% (active) in the experiment on IGROV1 ovarian, -42.9% (active) in the experiment with OVCAR-3 ovarian, -27.2% (active) with HS 578T breast and -15% (active) in the experiment on NCI/ADR-RES ovarian.

Regarding `CC(C)CCC[C@@H](C)[C@H]1CCC2C3=CCC4C(=O)C=CC(=O)C4C3CC[C@@]21C` (stereo partly specified), the growth in the experiment with SK-MEL-2 melanoma was -16.4% (active); with EKVX NSCLC, -10% (active); in the experiment with SN12C renal, 20.1%; in the experiment with TK-10 renal it was -36.6% (active); in the experiment with ACHN renal, 4.54% (active); with CAKI-1 renal, -56.3% (active). Also, the growth in the experiment with A498 renal is -6.21% (active); in the experiment with MOLT-4 leukemia, 10.4%; in the experiment with SR leukemia, 13.2%; in the experiment with RPMI-8226 leukemia it was 8.72% (active); in the experiment with OVCAR-8 ovarian it was 0.168% (active); with OVCAR-5 ovarian it was 7.74% (active). The growth in the experiment with OVCAR-4 ovarian was -9.33% (active); in the experiment with SK-OV-3 ovarian, 10.5%; in the experiment on IGROV1 ovarian, -63.2% (active); with OVCAR-3 ovarian, 2.72% (active); in the experiment with HS 578T breast it was 8.12% (active); in the experiment on NCI/ADR-RES ovarian, 7.87% (active).
